16 molecules from PubChem BioAssay can be followed below.

Calls of active or inactive are those of the source. How the calls were made is not given here.

A short description of this experiment: Brca1-Bard1 BiLC signal decrease – luminescence, single concentration, counter-screen for Mdm2/MdmX interaction inhibitor project, confirmation (AID 504668). To be noted: Brca1/Bard1 bimolecular luciferase complementation counterscreen, at 8 µM, stronger effect = higher value.

For the molecule `CC(NC(=O)/C(C#N)=C/c1ccc(Cl)c([N+](=O)[O-])c1)c1ccccc1` (stereo unspecified), the inhibition is 29% (active).
The value for `CCCNC(=O)c1ccc2c(=O)c(O)c(-c3cccc(Br)c3)[nH]c2c1` was 31.4% (active); that for `COc1ccc(C(=O)O/N=C(\N)Cc2ccc(Cl)c(Cl)c2)cc1OC` was 26.9% (active); that for `O=c1c2ccccc2nc(/C=C/c2cc(Br)ccc2O)n1CCCO` was 26.6% (active).
The value for `O=S(=O)(CCSc1nc2ccccc2o1)c1nc2ccccc2s1` was 35.6% (active); that for `COC(=O)[C@@H]1C[C@]2(OC(=O)c3ccccc3)C=CC(=O)C[C@@H]2N1C(=O)OCc1ccccc1` was 34.4% (active); that for `Cc1cc(C(=O)CCl)c(C)n1CCc1ccc(F)cc1` was 34.4% (active).
The value for `Cc1ccc(O)c(CNCCNCc2cc(C)ccc2O)c1` was 32.6% (active); that for `N#Cc1c(-c2ccccc2)c(-c2ccccc2)nn(CC(=O)NNC(=O)Nc2ccc(Cl)c(Cl)c2)c1=O` was 35.9% (active).
`CCOc1cccc2sc(NC(=O)CCS(=O)(=O)c3ccccc3)nc12`: the inhibition was 35.4% (active).
Take `O=C(Oc1c(Cl)cc(Cl)c2cccnc12)c1cccs1`: the inhibition is 32.1% (active).
The figure for `CC(=O)N1CCN(c2ccc(NC(=O)c3ccc([N+](=O)[O-])o3)cc2Cl)CC1` is 26.6% (active); for `CCN1/C(=C/c2ccc3cccc(C)c3[n+]2CC)Sc2ccccc21` it is 26.4% (active); for `Cc1ccccc1OCC(O)Cn1c(=N)n(Cc2ccccc2)c2ccccc21` (stereo unspecified) it is 28.9% (active).
The figure for `NC(N)=N/N=C/c1ccc(OCc2ccccc2Cl)cc1` is 32.5% (active); for `COc1cc(/C=C/c2ccc3cccc(O)c3n2)cc(OC)c1OC` it is 27.2% (active).
